High-throughput results from PubChem BioAssay.
TDP1 inh = TDP1 (human) enzyme inhibition; Q9NUW8; recombinant TDP1, AlphaScreen DNA substrate cleavage; Potency, µM (series often up to 130 µM), inactives show top-dose activity change, negative = inhibition, hits mostly inhibitors; 0.28% of 350,000 active; AID 485290; further: potency means the concentration at half of the fitted maximal effect; nearly all actives have a fitted effect of over 40% in size
Target sequence (Q9NUW8 whole entry, looked up): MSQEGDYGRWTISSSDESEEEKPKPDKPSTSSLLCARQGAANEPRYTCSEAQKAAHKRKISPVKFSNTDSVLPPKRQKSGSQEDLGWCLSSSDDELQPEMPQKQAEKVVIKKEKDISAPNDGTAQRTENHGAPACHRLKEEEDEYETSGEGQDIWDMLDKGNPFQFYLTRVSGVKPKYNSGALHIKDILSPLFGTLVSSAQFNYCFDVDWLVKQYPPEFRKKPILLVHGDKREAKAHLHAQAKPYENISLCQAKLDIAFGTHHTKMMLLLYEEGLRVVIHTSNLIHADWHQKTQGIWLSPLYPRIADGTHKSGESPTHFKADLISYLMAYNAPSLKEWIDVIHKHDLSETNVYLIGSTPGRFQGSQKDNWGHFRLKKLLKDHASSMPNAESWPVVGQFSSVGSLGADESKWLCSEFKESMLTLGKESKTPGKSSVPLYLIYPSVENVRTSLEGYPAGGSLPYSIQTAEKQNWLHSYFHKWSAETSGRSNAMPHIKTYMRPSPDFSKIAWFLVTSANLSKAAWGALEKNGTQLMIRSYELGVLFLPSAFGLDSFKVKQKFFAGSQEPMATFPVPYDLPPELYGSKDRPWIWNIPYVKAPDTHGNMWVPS
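Enzyme-compound mixtures sat 15 min at room temperature, followed by a 5 min reaction with 15 nM final substrate and 10 min with AlphaScreen beads. Recombinant human Tdp1 was used at 1 nM final.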
ELG1 repair inh = blocks ELG1-dependent DNA repair in HEK293T cells; HEK293T ELG1-luciferase reporter, luminescence, 16 h; DNA damage induced by 5-fluorouridine; Potency, µM (series often up to 46.1 µM), for inactives: at the highest dose activity change, negative = inhibition, hits mostly inhibitors; 2.3% of 330,000 active; AID 504467; further: potency means the concentration at half of the fitted maximal effect; nearly all actives have a fitted effect of over 55% in size
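Cells (2,000 per well) received 5-fluorouridine plus test compound or DMSO and were incubated 16 hr at 37 °C, 5% CO2. Luciferase activity was read by luminescence 30 min after ONE-Glo addition; signal suppression marked inhibition of damage-induced ELG1 function.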
DT40 TDP1 no CPT = qHTS for Inhibitors of human tyrosyl-DNA phosphodiesterase 1 (TDP1): qHTS in cells in absence of CPT; DT40 Tdp1-/- hTDP1 cells, no CPT, ATP luminescence, 48 h; Potency, µM (highest dose often 46.2 µM), for the others: top-dose activity change, negative = growth inhibition, hits mostly inhibitors; 15% of 420,000 active; AID 686978, 2013; further: potency means the concentration at half of the fitted maximal effect; nearly all actives have a fitted effect of over 55% in size
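Seeded 400 DT40-hTDP1 cells/well (vehicle DMSO, no 20 nM CPT); pinned compounds; ≥48 hr at 37 °C; CellTiter-Glo luminescence as viability measure.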
IL-1B inflam inh = blocks inflammasome-driven IL-1 beta release | THP-1 LPS/ATP IL-1B secretion, AlphaLISA, 16 h; hits give low values | activity change, % at 57.5 µM | 4.7% of 360,000 active | AID 743279; in the data active means activity change below about -50%; inconclusive means mostly about -30% to -49%
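Secreted IL-1B measured by AlphaLISA bead assay after 16 h compound exposure of THP-1 cells; compounds (final up to 57.5 uM) added 1 h before LPS (250 ng/mL) and ATP (1.25 mM) stimulation; lower signal means less secretion.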
DT40 TDP1 CPT = DT40-hTDP1 cell growth loss with CPT. chicken DT40 Tdp1-/-;hTDP1 cells + 20 nM CPT, ATP luminescence, 48 h. Potency, µM (titrated, usually from 46.2 µM), without a hit: top-dose activity change, negative = growth inhibition, actives largely listed as inhibitors. 12% of 420,000 active. AID 686979; further: potency means the concentration at half of the fitted maximal effect; nearly all actives have a fitted effect of over 55% in size
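Chicken DT40 Tdp1-/- cells complemented with human TDP1, 400 cells/well, exposed to compounds plus 20 nM camptothecin for at least 48 h at 37 C; viability read as ATP content by CellTiter-Glo luminescence.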
Giardia kill = kills Giardia lamblia; AID 540267; 0.15% of 340,000 active; Giardia lamblia trophozoite viability; activity change, % at 7.66 µM, hits read low; in the data active means activity change below about -80%; inconclusive means between about -30% and that limit;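 further: parasites exposed to compound for two days anaerobically before the ATP read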
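Luminescent ATP signal served as the viability read-out, measured 15-30 min after adding ATP detection reagent to trophozoites that had been incubated with compounds for 48 hrs at 37 deg C anaerobically at 100 cells/well.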
Starred values were filed as active, the others as inactive; [ ] = dose if it differs, or a comment. Compounds with a hit are over-represented: about 19% of the library has one in this group of screens. Unless noted, the call rests on the fitted dose curve; in most records, active means well fitted curve in the direction sought with a large enough effect; inconclusive means small, poorly fitted or top-dose-only effect, or another doubt; inactive means no such curve, though single readings can be large; an effect the other way counts as inactive or inconclusive. On the % scale 0 is the no-effect control and ±100 the full control effect.

Screening CCNc1oc(-c2ccccc2F)nc1S(=O)(=O)c1ccccc1 returned TDP1 inh 3%, ELG1 repair inh -7%, DT40 TDP1 no CPT -10%, IL-1B inflam inh -21, DT40 TDP1 CPT 2% and Giardia kill -6.
For CC(C)(C)NC(=O)C(c1ccc(C#N)cc1)n1c(=O)c(-c2ccccc2)nc2ccccc21 (stereo not given) the results were DT40 TDP1 no CPT inconclusive, IL-1B inflam inh -17 and DT40 TDP1 CPT inconclusive.
For CC1=CC(=C2C=CC(=O)C=C2)C=C(C)N1C the results were TDP1 inh 8% and ELG1 repair inh 0%.
For CC12CCC(=O)N1C(C(=O)Nc1ccc(Cl)c(S(=O)(=O)N3CCCCC3)c1)CS2 (stereo not given) the results were TDP1 inh 3%[0.505 µM], ELG1 repair inh inconclusive, DT40 TDP1 no CPT inconclusive, IL-1B inflam inh 5, DT40 TDP1 CPT inconclusive and Giardia kill -11.
COC(=O)c1c(NC(=O)CN2CCC(C(N)=O)CC2)c2c(C)cccc2n1C was read as TDP1 inh 5%, ELG1 repair inh inconclusive, DT40 TDP1 no CPT -18%, IL-1B inflam inh 17, DT40 TDP1 CPT -11% and Giardia kill 14.
Screening CNc1nc(-c2ccc(OC)cc2)c(-c2ccc(OC)cc2)s1 returned TDP1 inh 8%, ELG1 repair inh inconclusive, DT40 TDP1 no CPT -4%, IL-1B inflam inh -22, DT40 TDP1 CPT 5% and Giardia kill 9.
For O=C(N/N=C(\Cc1ncc[nH]1)c1ccccc1)c1cccnc1 the results were TDP1 inh 8%, ELG1 repair inh 9.2µM*, DT40 TDP1 no CPT 4.6µM*, IL-1B inflam inh 101, DT40 TDP1 CPT 4.6µM* and Giardia kill 1.
For CCOc1ccc(CN(C)C(=O)CCc2ccc(S(=O)(=O)N3CCCCCC3)cc2)cc1 the results were TDP1 inh -2%, ELG1 repair inh 7.9µM*, DT40 TDP1 no CPT -102%, IL-1B inflam inh inconclusive, DT40 TDP1 CPT -87% and Giardia kill -17.
Screening O=C(CN1CCC(n2nnc3cc(F)ccc32)CC1)N1CCc2ccccc2C1 returned TDP1 inh 5%, ELG1 repair inh 21µM*, DT40 TDP1 no CPT 15µM*, IL-1B inflam inh -62*, DT40 TDP1 CPT inconclusive and Giardia kill 8.
Screening CC(C)(C)c1nnc(NC(=O)CCS(=O)(=O)c2ccccc2)s1 returned ELG1 repair inh 6%, DT40 TDP1 no CPT 23µM*, IL-1B inflam inh -103*, DT40 TDP1 CPT 7.3µM* and Giardia kill 2.
`CCN(C(=O)COC(=O)c1oc2ccc(OC)cc2c1C)C1CCCCC1` gave ELG1 repair inh -11%, DT40 TDP1 no CPT inconclusive, IL-1B inflam inh -4, DT40 TDP1 CPT inconclusive and Giardia kill -15.
For CC[C@H](C)[C@H](NC(=O)[C@H](N)Cc1ccc(O)cc1)C(=O)N[C@@H](CC(N)=O)C(=O)N[C@@H](CC(C)C)C(=O)N[C@H](C(=O)N[C@@H](C(=O)N[C@@H](CCCN=C(N)N)C(=O)N[C@@H](CCC(N)=O)C(=O)N[C@@H](CCCN=C(N)N)C(=O)N[C@H](Cc1ccc(O)cc1)C(N)=O)[C@@H](C)O)[C@@H](C)CC the results were TDP1 inh 7%.
`O=C1C=CN2CCCCC2CC1` (stereo not given) gave TDP1 inh 4%, ELG1 repair inh inconclusive, DT40 TDP1 no CPT 16µM*, IL-1B inflam inh 66, DT40 TDP1 CPT 10µM* and Giardia kill -17.
For Cc1ccc(NC(=O)C[n+]2cc(-c3ccccc3)n3c2CCC3)c(C)c1 the results were TDP1 inh 5%, ELG1 repair inh -7%, DT40 TDP1 no CPT inconclusive, IL-1B inflam inh -16, DT40 TDP1 CPT -21% and Giardia kill -8.
For Cc1cc(C)n(-c2ccc(C(=O)Nc3ccc(C)c(S(=O)(=O)N4CCOCC4)c3)cc2)n1 the results were TDP1 inh 0%, ELG1 repair inh inconclusive, DT40 TDP1 no CPT 16µM*, IL-1B inflam inh -88*, DT40 TDP1 CPT inconclusive and Giardia kill 6.
CCCN1CN(Cc2ccco2)c2nc3ccccc3n2C1 was read as TDP1 inh 6%, ELG1 repair inh inconclusive, DT40 TDP1 no CPT inconclusive, IL-1B inflam inh 2, DT40 TDP1 CPT 15µM* and Giardia kill 9.
COCCNC(=O)c1cc(S(=O)(=O)N(C)C2CCCCC2)ccc1Cl was read as DT40 TDP1 no CPT -30%, IL-1B inflam inh 34 and DT40 TDP1 CPT -28%.
Screening O=C(/C=C/c1ccc(Cl)c([N+](=O)[O-])c1)Nc1cccc(NC(=O)c2ccco2)c1 returned TDP1 inh 0%, ELG1 repair inh inconclusive, DT40 TDP1 no CPT inconclusive, IL-1B inflam inh -99*, DT40 TDP1 CPT inconclusive and Giardia kill -6.
`COc1ccc(NS(=O)(=O)c2ccc(OCC(=O)N3CCOCC3)cc2)cc1` gave TDP1 inh -1%, ELG1 repair inh 17%, DT40 TDP1 no CPT inconclusive, IL-1B inflam inh 22, DT40 TDP1 CPT -27% and Giardia kill -6.
CCS(=O)(=O)N1CC(=O)N(c2cc(C)cc(C)c2)C(C)(C(=O)NC2CCCCC2)C1 (stereo not given) was read as TDP1 inh 7%, DT40 TDP1 no CPT -5% and DT40 TDP1 CPT -11%.
`CC(C)(C)/C(O)=C(/C#N)c1nc2ccccc2[nH]1` gave TDP1 inh 8%, ELG1 repair inh 23µM*, DT40 TDP1 no CPT inconclusive, IL-1B inflam inh -2, DT40 TDP1 CPT inconclusive and Giardia kill -9.
COc1ccc(NS(=O)(=O)c2ccc(C)c(NC(=O)c3ccc(C)c(S(=O)(=O)N4CCOCC4)c3)c2)cc1 was read as TDP1 inh 2%, ELG1 repair inh inconclusive, DT40 TDP1 no CPT 15µM*, IL-1B inflam inh -7, DT40 TDP1 CPT inconclusive and Giardia kill 8.
O=C(CSc1ccnc(=O)[nH]1)NCc1ccc(F)cc1 was read as TDP1 inh 5%, DT40 TDP1 no CPT 3% and DT40 TDP1 CPT -1%.
For N#Cc1nc(/C=C/c2ccc(F)cc2)oc1N1CCN(c2ccccc2)CC1 the results were TDP1 inh 5%, DT40 TDP1 no CPT -7% and DT40 TDP1 CPT -21%.
Screening O=C(CCCc1ccccc1)N1CCN(c2ccc([N+](=O)[O-])cc2)CC1 returned TDP1 inh 7%, ELG1 repair inh -11%, DT40 TDP1 no CPT 18µM*, IL-1B inflam inh -2, DT40 TDP1 CPT 18µM* and Giardia kill -2.
Screening Cc1ccc(OC(=O)c2cccc(S(=O)(=O)N3CCN(C)CC3)c2)c(Br)c1 returned TDP1 inh 5%, ELG1 repair inh -4%, DT40 TDP1 no CPT -2%, IL-1B inflam inh inactive, DT40 TDP1 CPT -5% and Giardia kill -6.
For COC(=O)Cn1c(=NC(=O)c2nc3ccccc3s2)sc2cc(S(N)(=O)=O)ccc21 the results were TDP1 inh 3%, ELG1 repair inh -20%, DT40 TDP1 no CPT inconclusive, IL-1B inflam inh -3, DT40 TDP1 CPT inconclusive and Giardia kill -6.
